About 410 targets per protein were measured; listed, in parts, are those with the strongest signals and a random draw of the rest.

Sequence of Aggrecan (Rattus norvegicus), NP_071526 (chain, as listed by the source): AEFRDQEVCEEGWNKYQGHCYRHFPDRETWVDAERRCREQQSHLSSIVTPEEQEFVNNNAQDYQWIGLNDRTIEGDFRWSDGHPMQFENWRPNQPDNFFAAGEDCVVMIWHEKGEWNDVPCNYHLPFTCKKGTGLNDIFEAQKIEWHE
Sequence of C3b (Homo sapiens), P01024 (P01024 23-667): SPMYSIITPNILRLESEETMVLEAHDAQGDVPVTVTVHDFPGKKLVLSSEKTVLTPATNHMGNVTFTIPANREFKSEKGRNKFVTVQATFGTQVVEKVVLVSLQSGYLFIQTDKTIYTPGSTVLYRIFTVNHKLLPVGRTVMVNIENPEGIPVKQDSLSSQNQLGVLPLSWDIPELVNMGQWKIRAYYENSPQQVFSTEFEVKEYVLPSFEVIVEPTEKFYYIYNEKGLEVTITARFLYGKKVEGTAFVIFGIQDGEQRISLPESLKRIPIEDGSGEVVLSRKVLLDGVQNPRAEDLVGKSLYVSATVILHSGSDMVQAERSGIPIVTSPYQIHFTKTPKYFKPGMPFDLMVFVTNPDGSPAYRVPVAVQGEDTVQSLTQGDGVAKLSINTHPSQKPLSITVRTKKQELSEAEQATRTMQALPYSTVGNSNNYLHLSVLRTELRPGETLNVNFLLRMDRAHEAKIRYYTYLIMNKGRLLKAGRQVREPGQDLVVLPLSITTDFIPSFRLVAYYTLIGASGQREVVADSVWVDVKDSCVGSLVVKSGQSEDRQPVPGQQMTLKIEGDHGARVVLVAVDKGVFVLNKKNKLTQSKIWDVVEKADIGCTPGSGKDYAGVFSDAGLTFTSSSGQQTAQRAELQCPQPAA
Sequence of PILRb (Mus musculus), Q2YSF2 (Q2YSF2 entry or part of it): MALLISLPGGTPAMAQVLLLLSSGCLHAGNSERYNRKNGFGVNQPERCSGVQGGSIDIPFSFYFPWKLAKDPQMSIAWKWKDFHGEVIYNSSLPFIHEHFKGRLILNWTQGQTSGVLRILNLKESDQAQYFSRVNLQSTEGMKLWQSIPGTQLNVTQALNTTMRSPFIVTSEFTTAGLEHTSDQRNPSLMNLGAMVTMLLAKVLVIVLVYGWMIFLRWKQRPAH

For the experiment, the system named is Fuc(a1-2)Gal(b1-3)GalNAc(b1-3)Gal(a1-4)Gal(b1-4)Glc. As to the kind of experiment: glycan array binding signal (z-score within array); higher = stronger binding. The note with it: glycan notation: IUPAC condensed, linker removed. In short, it runs like this: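 Arrays were curated from the Consortium for Functional Glycomics database, 3228 in total, and kept only where the protein sequence was available. Binding is expressed as a within-array Z-score. This score was averaged across arrays of the same protein sequence at different concentrations or buffers and across linkers, and negative values can be read as non-binding.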
With C3b (Homo sapiens), P01024, the “glycan array binding signal (z-score)” value came out at 0.194.

Aggrecan (Rattus norvegicus), NP_071526: the “glycan array binding signal (z-score)” value was -0.123.

Take PILRb (Mus musculus), Q2YSF2: the “glycan array binding signal (z-score)” value is -0.245.

(Values after the supplement of paper PMC8728848.)
